This note sets out measurements from PubChem BioAssay (NCI).

Test systems include HCT-15 colon; HT29 colon; SNB-19 CNS; U251 CNS; PC-3 prostate; SK-MEL-5 melanoma; UACC-62 melanoma; LOX IMVI melanoma; SK-MEL-28 melanoma; SK-MEL-2 melanoma; EKVX NSCLC; SN12C renal; UO-31 renal; TK-10 renal; ACHN renal; CAKI-1 renal; A498 renal; CCRF-CEM leukemia; MOLT-4 leukemia.
Common to all, as to assay: NCI-60 one-dose screen, 48 h (100 = growth as untreated, 0 = no growth, -100 = all killed)
Conditions in all cases: 10 µM unless noted

The panel holds about 83,000 compounds, 20% with a hit somewhere; the sample as a whole holds those more often.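 Cells were grown in 96-well plates and exposed to the test compound at a single concentration for 48 hours; results are reported as percent growth, with values below 10 considered active.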 Unmarked numbers belong to inactive results. Calls of active or inactive are those of the source.

Turning to `Cc1ccc(C(C(N)=O)C(C(N)=O)c2ccccc2)cc1` (centres undefined), the growth in the assay with HCT-15 colon is 110%; with HT29 colon, 109%; in the assay with SNB-19 CNS, 109%; in the assay with U251 CNS, 104%; in the assay with PC-3 prostate, 105%; in the assay on SK-MEL-5 melanoma, 117%. The growth with UACC-62 melanoma was 119%; in the assay with LOX IMVI melanoma, 108%; with SK-MEL-28 melanoma, 123%; with SK-MEL-2 melanoma, 105%; in the assay on EKVX NSCLC, 113%; in the assay with SN12C renal, 112%. The growth was 108% with UO-31 renal; 101% in the assay on TK-10 renal; 115% with ACHN renal; 101% with CAKI-1 renal; 116% in the assay on A498 renal; 93.4% with CCRF-CEM leukemia. In addition, the growth in the assay with MOLT-4 leukemia was 100%.

Consider `CO[C@]12C=C/C(=C(/C(=O)OCc3cccnc3)C(=O)CCCCCCCC[C@@]3(OC)C=C/C(=C(/C(=O)OCc4cccnc4)C(=O)CCCCCCCC1)O3)O2`, for which the growth in the assay on HCT-15 colon was 2.29% (active); in the assay with HT29 colon it was 14.5%; in the assay on SNB-19 CNS, 33.7%; in the assay on U251 CNS, 20.3%; with PC-3 prostate it was 8.77% (active); in the assay with SK-MEL-5 melanoma, -59.1% (active). For the same compound, the growth is -54% (active) in the assay with UACC-62 melanoma; -35.9% (active) with LOX IMVI melanoma; -5.65% (active) in the assay on SK-MEL-28 melanoma; 21.4% in the assay on SK-MEL-2 melanoma; 12.8% with EKVX NSCLC; 5.99% (active) with SN12C renal. Besides, the growth in the assay on UO-31 renal is -10.7% (active); in the assay on TK-10 renal, 39%; in the assay with ACHN renal, -19.3% (active); in the assay with CAKI-1 renal, 22.9%; in the assay on A498 renal, 1.93% (active); in the assay on CCRF-CEM leukemia it was 1.38% (active). The growth in the assay with MOLT-4 leukemia is -2.22% (active).

For `CC[C@]12C=CCN3CC[C@@]4(c5cc(NC(=O)CCC(=O)OCc6cn(Cc7ccc(F)cc7)nn6)c(OC)cc5N(C)[C@H]4[C@@](O)(C(=O)OC)[C@@H]1OC(C)=O)[C@@H]32`, the growth with HCT-15 colon was 105%; in the assay on HT29 colon it was 103%; in the assay on SNB-19 CNS it was 98.5%; in the assay on U251 CNS, 101%; in the assay with PC-3 prostate, 93.8%; in the assay on SK-MEL-5 melanoma, 112%. The growth with UACC-62 melanoma is 98%; in the assay on LOX IMVI melanoma, 99.3%; in the assay with SK-MEL-28 melanoma, 109%; with SK-MEL-2 melanoma, 109%; in the assay with EKVX NSCLC, 101%; in the assay on SN12C renal it was 96.4%. In addition, the growth in the assay with UO-31 renal was 85.8%; with TK-10 renal, 94%; in the assay on ACHN renal it was 101%; in the assay with CAKI-1 renal, 89.7%; with A498 renal it was 109%; in the assay with CCRF-CEM leukemia, 102%. In addition, the growth in the assay on MOLT-4 leukemia was 104%.

Regarding `CC1(C)CC2=C3C=C[C@@H]4[C@@]5(C)CCC(=O)C(C)(C)[C@@H]5CC[C@@]4(C)[C@]3(C)CC[C@@]2(C(=O)O)CC1=O`, the growth with HCT-15 colon was 57.2%; with HT29 colon, 50.4%; in the assay on SNB-19 CNS, 96.5%; in the assay with U251 CNS, 61.2%; in the assay on PC-3 prostate it was 74.3%; with SK-MEL-5 melanoma, 55.2%. Moreover, the growth was 64% with UACC-62 melanoma; 87.2% with LOX IMVI melanoma; 46.5% in the assay on SK-MEL-28 melanoma; 68.3% with SK-MEL-2 melanoma; 63.3% with EKVX NSCLC; 85.1% in the assay on SN12C renal. Also, the growth in the assay on UO-31 renal is 44.4%; in the assay with TK-10 renal, 61.2%; with ACHN renal it was 40.8%; in the assay with CAKI-1 renal, 52.3%; in the assay on A498 renal, 42.1%; with CCRF-CEM leukemia, 58%. Also, in the assay on MOLT-4 leukemia, the growth is 54.6%.

Take `CN1C(=O)/C(=C/c2cn(-c3ccccc3)nc2-c2ccccc2)SC1=S`: the growth in the assay with HCT-15 colon was 103%; with HT29 colon, 109%; in the assay on SNB-19 CNS it was 100%; with U251 CNS, 110%; in the assay with PC-3 prostate, 90.2%; with SK-MEL-5 melanoma, 98%. In addition, the growth in the assay on UACC-62 melanoma was 86.7%; in the assay with LOX IMVI melanoma, 89.6%; in the assay on SK-MEL-28 melanoma it was 105%; in the assay on SK-MEL-2 melanoma, 107%; with EKVX NSCLC, 102%; with SN12C renal it was 100%. Further, the growth was 92.2% in the assay on UO-31 renal; 112% with TK-10 renal; 100% in the assay with ACHN renal; 89.1% in the assay with CAKI-1 renal; 79.2% in the assay with A498 renal; 107% in the assay on CCRF-CEM leukemia. In the assay with MOLT-4 leukemia, the growth is 114%.

Consider `COCCn1cc(-c2nc(-c3cc4cccnc4n3CCOC)cs2)c2cc(OC)ccc21`, for which the growth with HCT-15 colon is 17%; in the assay with HT29 colon it was 21.9%; in the assay on SNB-19 CNS it was 91.1%; in the assay on U251 CNS it was 69.8%; in the assay with PC-3 prostate, 29.3%; in the assay on SK-MEL-5 melanoma, 36.7%. For the same compound, the growth is 80.7% in the assay on UACC-62 melanoma; 15.4% with LOX IMVI melanoma; 87.2% in the assay with SK-MEL-28 melanoma; 71.6% in the assay on SK-MEL-2 melanoma; 26% in the assay on EKVX NSCLC; 78.8% in the assay with SN12C renal. Moreover, the growth was 61.9% in the assay on UO-31 renal; 14% in the assay with TK-10 renal; 68.3% with ACHN renal; 70.4% in the assay with CAKI-1 renal; 66.8% in the assay on A498 renal; 35.2% with CCRF-CEM leukemia. The growth with MOLT-4 leukemia was 58.4%.

`COc1ccc(C(=O)C2C(c3ccc(OC)cc3)CN(C)C23C(=O)Nc2ccccc23)cc1` (centres undefined): the growth in the assay on HCT-15 colon is 86.9%; in the assay with HT29 colon, 84.3%; with SNB-19 CNS, 86%; in the assay on U251 CNS, 92.9%; in the assay with SK-MEL-5 melanoma it was 99.1%; with UACC-62 melanoma, 66.3%. Besides, the growth with LOX IMVI melanoma is 93%; with SK-MEL-2 melanoma, 96.9%; in the assay with EKVX NSCLC, 91%; with SN12C renal it was 92.1%; in the assay on UO-31 renal it was 70.3%; with TK-10 renal, 103%. Further, the growth is 95.5% in the assay on ACHN renal; 68.2% in the assay with CAKI-1 renal; 99.8% in the assay on A498 renal; 97.4% in the assay on CCRF-CEM leukemia; 88.1% in the assay on MOLT-4 leukemia.

For `CN1C(=O)/C(=C/c2ccc(C(=O)Nc3ncc(Cc4ccc(Cl)cc4)s3)cc2)SC1=S`, the growth in the assay with HCT-15 colon is 21.7%; with HT29 colon, 20.2%; in the assay with SNB-19 CNS, 69.3%; in the assay on U251 CNS it was 61.7%; in the assay on SK-MEL-5 melanoma, 26.2%; in the assay with UACC-62 melanoma, 21.4%. Moreover, the growth with LOX IMVI melanoma is 18%; in the assay on SK-MEL-28 melanoma it was 60.2%; in the assay on SK-MEL-2 melanoma it was 75.6%; with EKVX NSCLC, 52.6%; with SN12C renal, 68.1%; in the assay with UO-31 renal, 46.7%. The growth in the assay with TK-10 renal is 57.7%; in the assay on ACHN renal, 29.2%; in the assay with CAKI-1 renal, 21.2%; in the assay with A498 renal, 39.9%; with CCRF-CEM leukemia, 55.5%; in the assay with MOLT-4 leukemia it was 46.8%.
